# According to PubChem BioAssay (EPA / NIEHS):
# Calls of active or inactive are those of the source. Rule for the calls: active = hit-call score of the fitted dose curve at least 0.9, where 1 is the maximum; inactive = score below 0.9.
# Assays:
# Conditions in all cases: mRNA level, 48 h; actives raise or lower the signal
# [1] = read-out: Ezrin (EZR), EZR (gene 7430); test: LTEA_HepaRG_EZR: Life Technologies and Expression Analysis (LTEA) Assay for Ezrin (EZR) using HepaRG (AID 2283491)
# Method in brief: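 Gain or loss of EZR mRNA is scored relative to 0.5% DMSO in human HepaRG cultures treated 48 h with test chemicals in duplicate, eight half-log concentrations from 100 uM.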
# [2] = read-out: Cytochrome P450 3A7 (Homo sapiens) (UniProt P24462); test: LTEA_HepaRG_CYP3A7: Life Technologies and Expression Analysis (LTEA) Assay for CYP3A7 using HepaRG (AID 2283492)
# Method in brief: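 CYP3A7 transcript measured by qRT-PCR (ACTB, GAPDH, POLR2A normalization) after 48 h chemical exposure of HepaRG cells in duplicate. Eight half-log concentrations, maximum 100 uM, 0.5% DMSO vehicle; bidirectional curve fitting against DMSO baseline.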
# CYP3A5 (gene 1577) = test: LTEA_HepaRG_CYP3A5: Life Technologies and Expression Analysis (LTEA) Assay for CYP3A5 using HepaRG (AID 2283493)
# Method in brief: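 HepaRG cells, plated 48 h then in serum-free induction medium, dosed in duplicate for 48 h with eight half-log concentrations up to 100 uM in 0.5% DMSO. Gene mRNA by Fluidigm TaqMan qRT-PCR, normalized to ACTB, GAPDH, POLR2A.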
# [3] = read-out: Cytochrome P450 4A22 (Homo sapiens) (UniProt Q5TCH4); test: LTEA_HepaRG_CYP4A22: Life Technologies and Expression Analysis (LTEA) Assay for Cytochrome P450 4A22 (CYP4A22) using HepaRG (AID 2283495)
# Method in brief: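 Gene expression measured by qRT-PCR against three housekeeping genes (ACTB, GAPDH, POLR2A), with gain or loss fitted relative to 0.5% DMSO vehicle. HepaRG cultures received 48 h chemical treatment, top concentration 100 uM, half-log steps, duplicate wells.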
# [4] = read-out: Cytochrome P450 7A1 (Homo sapiens) (UniProt P22680); test: LTEA_HepaRG_CYP7A1: Life Technologies and Expression Analysis (LTEA) Assay for Cytochrome P450 7A1 (CYP7A1) using HepaRG (AID 2283496)
# Method in brief: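 HepaRG cells plated 48 h, then switched to serum-free induction medium and exposed in duplicate for 48 h to 8-point half-log series from 100 uM in 0.5% DMSO. CYP7A1 mRNA by qRT-PCR (TaqMan), normalized to ACTB/GAPDH/POLR2A; bidirectional fit versus DMSO.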
# [5] = read-out: Glutathione S-Transferase (GSTA2), GSTA2 (gene 2939); test: LTEA_HepaRG_GSTA2: Life Technologies and Expression Analysis (LTEA) Assay for Glutathione S-Transferase (GSTA2) using HepaRG (AID 2283497)
# Method in brief: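 Human HepaRG cells, plated 48 h, then exposed in serum-free induction medium for 48 h to eight half-log concentrations up to 100 uM in 0.5% DMSO, duplicate. GSTA2 mRNA by qRT-PCR, normalized to ACTB/GAPDH/POLR2A; bidirectional fit versus DMSO.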
# [6] = read-out: Glutamate-cysteine ligase catalytic (GCLC), GCLC (gene 2729); test: LTEA_HepaRG_GCLC: Life Technologies and Expression Analysis (LTEA) Assay for Glutamate-cysteine ligase catalytic (GCLC) using HepaRG (AID 2283498)
# Method in brief: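 Differentiated human HepaRG cells, plated 48 h then switched to serum-free induction medium, were exposed in duplicate for 48 h to 8 half-log concentrations topping at 100 uM in 0.5% DMSO. GCLC mRNA was quantified by qRT-PCR against ACTB, GAPDH and POLR2A.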
# [7] = read-out: growth arrest and DNA damage 45 (GADD45G), GADD45G (gene 10912); test: LTEA_HepaRG_GADD45G: Life Technologies and Expression Analysis (LTEA) Assay for growth arrest and DNA damage 45 (GADD45G) using HepaRG (AID 2283499)
# Method in brief: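 GADD45G transcript level by qRT-PCR (housekeeping-normalized: ACTB, GAPDH, POLR2A) after 48 h chemical treatment of a single HepaRG lot in serum-free induction medium; eight-point half-log series up to 100 uM in 0.5% DMSO, duplicates, up- or down-regulation scored.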
# [8] = read-out: Glutathione S-transferase M3 (GSTM3), GSTM3 (gene 2947); test: LTEA_HepaRG_GSTM3: Life Technologies and Expression Analysis (LTEA) Assay for Glutathione S-transferase M3 (GSTM3) using HepaRG (AID 2283501)
# Method in brief: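 GSTM3 transcript levels came from Fluidigm TaqMan qRT-PCR normalized to three housekeeping genes, fitted in both directions against DMSO. HepaRG cultures received chemicals for 48 h in serum-free induction medium (0.5% DMSO), 8 half-log concentrations up to 100 uM, duplicate.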
# [9] = read-out: Hypoxia-inducible factor 1-alpha (Homo sapiens) (UniProt Q16665); test: LTEA_HepaRG_HIF1A: Life Technologies and Expression Analysis (LTEA) Assay for Hypoxia-inducible factor 1 (HIF1A) Trancription factor using HepaRG (AID 2283503)
# Method in brief: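 Differentiated HepaRG cells in serum-free induction medium exposed 48 h, in duplicate, to 8-point half-log series from 100 uM in 0.5% DMSO. HIF1A mRNA measured by TaqMan qRT-PCR, normalized to ACTB/GAPDH/POLR2A, fitted bidirectionally versus DMSO.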
# [10] = read-out: 3-Hydroxy-3-Methylglutaryl-CoA Synthase 2 (HMGCS2), HMGCS2 (gene 3158); test: LTEA_HepaRG_HMGCS2: Life Technologies and Expression Analysis (LTEA) Assay for 3-Hydroxy-3-Methylglutaryl-CoA Synthase 2 (HMGCS2) using HepaRG (AID 2283504)
# Method in brief: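 Readout is HMGCS2 transcript by qRT-PCR, housekeeping-normalised (ACTB/GAPDH/POLR2A) and fitted bidirectionally against 0.5% DMSO. Differentiated HepaRG cells received chemicals 48 h, duplicate wells, eight half-log concentrations topping at 100 uM.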
# HGF (gene 3082) = test: LTEA_HepaRG_HGF: Life Technologies and Expression Analysis (LTEA) Assay for Hepatocyte Growth Facto (HGF) using HepaRG (AID 2283505)
# Method in brief: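 HGF transcript was quantified by TaqMan qRT-PCR against three housekeeping genes after 48 h treatment of HepaRG cells. Exposure ran in duplicate over eight half-log steps topping at 100 uM in 0.5% DMSO vehicle.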
# [11] = read-out: Insulin Like Growth Factor 1 (IGF1), IGF1 (gene 3479); test: LTEA_HepaRG_IGF1: Life Technologies and Expression Analysis (LTEA) Assay for Insulin Like Growth Factor 1 (IGF1) using HepaRG (AID 2283506)
# Method in brief: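 Differentiated HepaRG cells in serum-free induction medium, exposed 48 h in duplicate to 8 half-log concentrations up to 100 uM in 0.5% DMSO. IGF1 mRNA by Fluidigm qRT-PCR, normalised to ACTB, GAPDH and POLR2A.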
# [12] = read-out: Intercellular Adhesion Molecule 1 (ICAM1), ICAM1 (gene 3383); test: LTEA_HepaRG_ICAM1: Life Technologies and Expression Analysis (LTEA) Assay for Intercellular Adhesion Molecule 1 (ICAM1) using HepaRG (AID 2283507)
# Method in brief: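 ICAM1 transcript levels measured by qRT-PCR, normalized to three housekeeping genes (ACTB, GAPDH, POLR2A), after 48 h chemical exposure of HepaRG cells. Duplicate eight-point half-log series from 100 uM in 0.5% DMSO; gain or loss fitted against vehicle.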
# [13] = read-out: Insulin-like growth factor-binding protein 1 (IGFBP1), IGFBP1 (gene 3484); test: LTEA_HepaRG_IGFBP1: Life Technologies and Expression Analysis (LTEA) Assay for Insulin-like growth factor-binding protein 1 (IGFBP1) using HepaRG (AID 2283508)
# Method in brief: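 Read-out is qRT-PCR transcript level normalized to three housekeeping genes, fitted in both directions against 0.5% DMSO. Differentiated HepaRG cells received eight half-log concentrations (top 100 uM) in duplicate for 48 h in serum-free induction medium.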
# [14] = read-out: Interleukin 6 (IL6), IL6 (gene 3569); test: LTEA_HepaRG_IL6: Life Technologies and Expression Analysis (LTEA) Assay for Interleukin 6 (IL6) using HepaRG (AID 2283509)
# Method in brief: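 Differentiated human HepaRG cells, plated 48 h then switched to serum-free induction medium, were exposed in duplicate for 48 h to eight half-log concentrations up to 100 uM in 0.5% DMSO. IL6 mRNA measured by qRT-PCR, normalized to ACTB/GAPDH/POLR2A.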
# [15] = read-out: Interleukin 6 Receptor (IL6R), IL6R (gene 3570); test: LTEA_HepaRG_IL6R: Life Technologies and Expression Analysis (LTEA) Assay for Interleukin 6 Receptor (IL6R) using HepaRG (AID 2283510)
# Method in brief: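 Differentiated HepaRG cells, plated 48 h, then exposed in duplicate for 48 h in serum-free induction medium to 8 half-log concentrations (top 100 uM, 0.5% DMSO). IL6R mRNA measured by TaqMan qRT-PCR, normalized to ACTB/GAPDH/POLR2A; bidirectional fit vs DMSO.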
# [16] = read-out: Glutamate-cysteine ligase regulatory (GCLM), GCLM (gene 2730); test: LTEA_HepaRG_GCLM: Life Technologies and Expression Analysis (LTEA) Assay for Glutamate-cysteine ligase regulatory (GCLM) using HepaRG (AID 2283500)
# Method in brief: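 Differentiated HepaRG cells exposed 48 h in serum-free induction medium to eight half-log concentrations up to 100 uM (0.5% DMSO). GCLM mRNA by TaqMan qRT-PCR, normalized to ACTB, GAPDH and POLR2A; bidirectional fit versus DMSO.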
# [17] = read-out: Heat shock 70 kDa protein 1 (HSPA1A), gene 3303; test: LTEA_HepaRG_HSPA1A: Life Technologies and Expression Analysis (LTEA) Assay for Heat shock 70 kDa protein 1 (HSPA1A) using HepaRG (AID 2283502)
# Method in brief: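 Human HepaRG cells in serum-free induction medium were exposed in duplicate for 48 h to 8 half-log concentrations, highest 100 uM, in 0.5% DMSO. HSPA1A mRNA read by TaqMan qRT-PCR, normalized to ACTB, GAPDH, POLR2A, fitted bidirectionally against DMSO.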
# Hypoxia-inducible factor 1-alpha (Homo sapiens), sequence (Q16665 whole entry, looked up): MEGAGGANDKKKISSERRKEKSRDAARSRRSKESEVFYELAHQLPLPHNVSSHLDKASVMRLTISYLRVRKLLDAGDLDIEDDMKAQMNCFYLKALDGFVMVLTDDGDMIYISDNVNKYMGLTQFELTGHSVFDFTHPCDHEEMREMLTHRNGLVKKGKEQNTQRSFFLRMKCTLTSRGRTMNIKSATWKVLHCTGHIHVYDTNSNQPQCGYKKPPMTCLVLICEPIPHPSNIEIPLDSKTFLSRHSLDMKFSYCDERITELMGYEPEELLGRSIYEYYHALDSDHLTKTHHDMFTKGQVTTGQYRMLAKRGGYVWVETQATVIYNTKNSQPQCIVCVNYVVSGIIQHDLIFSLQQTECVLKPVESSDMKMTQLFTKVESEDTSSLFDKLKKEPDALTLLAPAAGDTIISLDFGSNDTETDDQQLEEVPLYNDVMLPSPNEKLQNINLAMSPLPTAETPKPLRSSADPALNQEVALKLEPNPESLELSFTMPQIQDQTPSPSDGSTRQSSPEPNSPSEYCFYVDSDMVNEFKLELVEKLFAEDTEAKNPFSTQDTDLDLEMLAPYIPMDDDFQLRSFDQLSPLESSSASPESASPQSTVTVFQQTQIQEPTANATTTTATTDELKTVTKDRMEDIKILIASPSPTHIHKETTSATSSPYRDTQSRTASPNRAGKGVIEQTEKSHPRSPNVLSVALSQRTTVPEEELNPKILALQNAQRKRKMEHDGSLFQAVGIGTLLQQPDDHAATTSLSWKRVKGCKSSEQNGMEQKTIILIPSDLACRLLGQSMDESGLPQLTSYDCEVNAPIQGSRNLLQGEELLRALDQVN
# Cytochrome P450 3A7 (Homo sapiens), sequence (P24462 whole entry, looked up): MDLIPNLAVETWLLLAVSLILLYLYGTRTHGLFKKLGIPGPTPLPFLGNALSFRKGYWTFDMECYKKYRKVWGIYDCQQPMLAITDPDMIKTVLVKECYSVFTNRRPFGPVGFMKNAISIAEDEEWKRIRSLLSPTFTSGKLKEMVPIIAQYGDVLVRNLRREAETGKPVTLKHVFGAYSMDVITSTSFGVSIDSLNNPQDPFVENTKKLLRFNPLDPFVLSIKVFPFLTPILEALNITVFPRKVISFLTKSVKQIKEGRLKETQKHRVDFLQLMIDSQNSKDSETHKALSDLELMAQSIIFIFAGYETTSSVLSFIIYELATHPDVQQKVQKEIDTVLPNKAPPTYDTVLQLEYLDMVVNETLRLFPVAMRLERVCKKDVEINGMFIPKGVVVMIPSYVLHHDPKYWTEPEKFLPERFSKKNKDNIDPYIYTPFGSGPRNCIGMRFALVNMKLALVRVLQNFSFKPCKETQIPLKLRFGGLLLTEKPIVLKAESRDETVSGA
smiles,measurement,setting,value
CCCCC(CC)COC(=O)CCCCCCCCC(=O)OCC(CC)CCCC (stereo not drawn),outcome,[1],inactive
same,outcome,[2],inactive
same,outcome,CYP3A5 (gene 1577),inactive
same,outcome,[3],inactive
same,outcome,[4],inactive
same,outcome,[5],inactive
same,outcome,[6],inactive
same,outcome,[7],inactive
same,outcome,[8],inactive
same,outcome,[9],inactive
same,outcome,[10],inactive
same,outcome,HGF (gene 3082),inactive
same,outcome,[11],inactive
same,outcome,[12],inactive
same,outcome,[13],inactive
same,outcome,[14],inactive
same,outcome,[15],inactive
C1=CCCC=CCCC=CCC1,outcome,[1],inactive
same,outcome,[2],inactive
same,outcome,CYP3A5 (gene 1577),inactive
same,outcome,[3],inactive
same,outcome,[4],inactive
same,outcome,[5],inactive
same,outcome,[6],inactive
same,outcome,[7],inactive
same,outcome,[8],inactive
same,outcome,[9],inactive
same,outcome,[10],inactive
same,outcome,HGF (gene 3082),inactive
same,outcome,[11],inactive
same,outcome,[12],inactive
same,outcome,[13],inactive
same,outcome,[15],inactive
CC(C)=CCC/C(C)=C\CO,outcome,[1],inactive
same,outcome,[5],inactive
same,outcome,[8],inactive
same,outcome,[10],inactive
same,outcome,HGF (gene 3082),inactive
same,outcome,[11],inactive
same,outcome,[12],inactive
same,outcome,[13],inactive
same,outcome,[15],inactive
CNS(=O)(=O)c1cc(C(=O)N2CCC(CCN3C4CCC3CC(n3c(C)nc5ccccc53)C4)(c3cccc(F)c3)CC2)c(Cl)cc1F (stereo not drawn),AC50,[1],29.6 µM (active)
same,AC50,[2],9.92 µM (active)
same,outcome,CYP3A5 (gene 1577),inactive
same,AC50,[3],22.7 µM (active)
same,AC50,[4],21.5 µM (active)
same,AC50,[5],31.8 µM (active)
same,AC50,[7],30.8 µM (active)
same,outcome,[8],inactive
same,outcome,[9],inactive
same,AC50,[10],23.5 µM (active)
same,outcome,HGF (gene 3082),inactive
same,AC50,[11],16.3 µM (active)
same,AC50,[12],26.4 µM (active)
same,AC50,[13],30.5 µM (active)
same,outcome,[14],inactive
same,outcome,[15],inactive
CCC(C)(C)C(=O)O[C@H]1C[C@@H](C)C=C2C=C[C@H](C)[C@H](CC[C@@H]3C[C@@H](O)CC(=O)O3)[C@H]21,outcome,[1],inactive
same,outcome,[5],inactive
same,outcome,[6],inactive
same,outcome,[7],inactive
same,outcome,[16],inactive
same,outcome,[8],inactive
same,outcome,[17],inactive
same,outcome,[9],inactive
same,outcome,[10],inactive
same,outcome,HGF (gene 3082),inactive
same,outcome,[11],inactive
same,outcome,[12],inactive
same,outcome,[13],inactive
same,outcome,[14],inactive
same,outcome,[15],inactive
